This is a sample that favours compounds with a hit; in the whole collection about 1.4% have one here.
HTT ATP protect: Huntington cell model cytoprotection by ATP luminescence; PC12 HTT-Q103 induced, cytoprotection, ATP luminescence, 40 h; Potency, µM (highest dose often 56.4 µM), for inactives: cytoprotection (ATP increase), most hits filed as activators; 230,000 tested, 0.14% active; also: % of control where 0% means no effect; nearly all actives have a fitted effect of over 45% in size
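PC12 cells with ecdysone-inducible HTT exon 1 Q103-GFP, induced with 100 nM tebufenozide and co-treated with library compounds in a dose series (1536-well, 1500 cells/well). Cytoprotection read as ATP content by ATPlite luminescence.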
ERK EGF block: inhibitors of EGF-stimulated ERK signaling pathway; Potency, µM (series often up to 11.5 µM), inactives show at the top dose activity change, negative = inhibition, hits mostly inhibitors; 130,000 tested, 0.41% active; HEK293-V1b, EGF-stimulated phospho-ERK AlphaScreen; AID 1454;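 also: plate controls were stimulated vehicle wells for no effect and unstimulated vehicle basal for full effect; nearly all actives have a fitted effect of over 55% in size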
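HEK293 cells stably expressing V1b receptor, serum-reduced (1% FBS) overnight, got compound for 30 min at 37C, then 25 nM EGF for 5 min. Lysate phospho-ERK read by AlphaScreen SureFire; AC50 from Hill fits.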
HTT aggregate: mutant huntingtin aggregation inhibition; Potency, µM (top dose mostly 46.1 µM), for inactives: at the top dose activity change, negative = inhibition, usual class: inhibitors; PC12 HttQ103-GFP aggregates, Acumen cytometry, 40 h; 220,000 tested, 1.1% active; also: % is scaled to controls: 0 for no effect and ±100 for the full control effect; nearly all actives have a fitted effect of over 60% in size
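Using laser scanning cytometry, GFP-positive aggregates were counted after lysis of PC12 cells induced with 100 nM tebufenozide to express HTT exon 1 Q103–GFP. Compounds were tested in titration.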
Starred values were filed as active, the others as inactive; [ ] = another dose, or the depositor's remark. Calls follow the shape of the dose curve; as a rule, active = well fitted curve in the direction sought with a large enough effect; inconclusive = small, poorly fitted or top-dose-only effect, or another doubt; inactive = no such curve, though single readings can be large; an effect the other way counts as inactive or inconclusive. Potency is read from the fitted curve at half-maximal effect.

How did Cc1ccc(-c2ccc(/C=C3\C(=O)ON=C3c3ccccc3)o2)c([N+](=O)[O-])c1 do in these assays?
HTT ATP protect: -35%; HTT aggregate: -16%

How did O=C(NNC(=O)C(c1ccccc1)c1ccccc1)c1ccccn1 do in these assays?
HTT ATP protect: 10%[10 µM]; ERK EGF block: 5%; HTT aggregate: 10µM*

What do the screens show for `N[C@H](CCC(=O)NCC(=O)O)C(=O)O`?
HTT ATP protect: inconclusive; ERK EGF block: -8%

What do the screens show for `N#Cc1cccc(-n2nnnc2-c2ccc3c(c2)OCO3)c1`?
HTT ATP protect: 2%; HTT aggregate: 3%

What do the screens show for `N.N.N.N.N.N.N.N.N.N.N.N.N.N.O.O.[Cl-].[Cl-].[Cl-].[Cl-].[Cl-].[Cl-].[Ru].[Ru].[Ru]`?
ERK EGF block: 16µM*

What do the screens show for `CCCc1ccc(C(=O)O)cc1`?
HTT ATP protect: 10%; HTT aggregate: 8%

How did CCCCCCCCCCCCCC[N+](C)(C)Cc1ccccc1 do in these assays?
HTT ATP protect: -99%; HTT aggregate: 25µM*

How did CCOc1ccc(S(=O)(=O)Nc2ccccc2C(=O)NCC2CCCO2)cc1 (configuration not stated) do in these assays?
HTT ATP protect: -4%; HTT aggregate: -4%

How did CC(C)OC(=O)CC(=O)CSc1nc2c(c(-c3cccs3)c1C#N)CCC2 do in these assays?
HTT ATP protect: -4%[1.9 µM]; ERK EGF block: -3%; HTT aggregate: 11µM*

Results for O=S(c1cc(Cl)cc(Cl)c1O)c1cc(Cl)cc(Cl)c1O ?
HTT ATP protect: -67%; HTT aggregate: -16%

What do the screens show for `CCCCNc1nc(C)nc2c1nc(-c1ccccc1)n2CCN1CCCCC1`?
HTT ATP protect: -42%; ERK EGF block: -7%

Results for O=c1c2ccc(Cl)cc2nc(-c2ccc([N+](=O)[O-])cc2)n1O ?
HTT ATP protect: -66%; ERK EGF block: -1%; HTT aggregate: 6.3µM*

What do the screens show for `Cc1ccccc1-n1nnnc1SCC(N)=O`?
HTT ATP protect: -11%; HTT aggregate: 20%

Results for Cc1sc2ncnc(N)c2c1C ?
HTT ATP protect: 1%[10 µM]; ERK EGF block: -7%[57.5 µM]; HTT aggregate: 3%[9.22 µM]

What do the screens show for `C[C@H](NCCc1ccc(O)cc1)[C@@H](O)c1ccc(O)cc1`?
HTT ATP protect: -33%; ERK EGF block: -9%[25.7 µM]; HTT aggregate: 11%

Results for O=C(Nc1cnn(Cc2ccc(F)cc2)c1)c1cc(-c2ccc(Br)cc2)on1 ?
HTT ATP protect: -10%

How did CC(C)CN1CCCC2(CCN(C(=O)c3cccc(F)c3)CC2)C1 do in these assays?
HTT ATP protect: inconclusive; ERK EGF block: -1%

Results for CNc1ccc(O)cc1 ?
HTT ATP protect: -103%

Results for CCOC(=O)c1c(-c2ccc(OC)cc2)nc2nonc2c1N ?
HTT ATP protect: 0.71µM*; ERK EGF block: 1%; HTT aggregate: inconclusive

How did CC1(C)Cc2c(C#N)c(NCc3ccco3)nc(-c3ccco3)c2CO1 do in these assays?
HTT ATP protect: -24%[10 µM]; HTT aggregate: 1µM*

What do the screens show for `CCCCN1CCCC1C(=O)Nc1c(C)cc(C)cc1C` (configuration not stated)?
HTT ATP protect: -18%; HTT aggregate: 6%

How did COc1ccc(N2C(=O)CC(Sc3nnc(-c4ccccc4)o3)C2=O)cc1 (configuration not stated) do in these assays?
HTT ATP protect: -150%; HTT aggregate: 25µM*

How did COc1ccc(NC(=O)N2CC[C@@]3(CCCN(C(=O)c4cccc(F)c4)C3)C2)cc1 do in these assays?
HTT ATP protect: -5%; ERK EGF block: 0%

How did Cc1ccc(C(=O)NCCc2ccncc2)cc1 do in these assays?
HTT ATP protect: -47%; HTT aggregate: -2%

How did COc1ccc(NC(=O)N2CCCC3(CCNCC3)C2)cc1 do in these assays?
HTT ATP protect: 1.6µM*; ERK EGF block: -5%

What do the screens show for `CCCn1c(O)c(N=NC(=O)c2ccco2)c2ccccc21`?
HTT ATP protect: 24%[10 µM]; ERK EGF block: 4%; HTT aggregate: -9%

How did Ic1ccc2c(c1)N(c1ccccc1)c1cc(Nc3ccc4nc5ccc(I)cc5[n+](-c5ccccc5)c4c3)ccc1N2 do in these assays?
HTT ATP protect: -5%[10 µM]

How did CCC(COC(=O)Nc1cccc(C)c1)NC(=O)OCC(C)C (configuration not stated) do in these assays?
HTT ATP protect: -35%; HTT aggregate: 10µM*

How did CCN1C(=O)/C(=C/C=C2\C=CN(CC)c3ccccc32)SC1=S do in these assays?
HTT ATP protect: 13%[10 µM]; ERK EGF block: inconclusive; HTT aggregate: -2%

Results for C=CCOC(=O)N[C@H](c1cccc(C(F)(F)F)c1)C(C(C)=O)C(C)=O ?
HTT ATP protect: 20%; ERK EGF block: -4%

What do the screens show for `CN(C)CCCN(Cc1ccccc1)C(=S)Nc1cccc(C(F)(F)F)c1`?
HTT aggregate: 0.0006µM*

How did COc1ccc(C[C@H](O)CN2CCOCC2)cc1 do in these assays?
HTT ATP protect: 2%[10 µM]

What do the screens show for `CCN(CC)c1ccc(/C=C(\C#N)c2nc(-c3cccs3)c(NC(C)=O)s2)cc1`?
HTT ATP protect: 3%[10 µM]; HTT aggregate: 13µM*

How did c1ccc2c(CN3CCN(Cc4c[nH]c5ccccc45)CC3)c[nH]c2c1 do in these assays?
HTT ATP protect: 3%[10 µM]

How did Cc1cc(=O)oc2cc(O)ccc12 do in these assays?
HTT ATP protect: 5.6µM*; ERK EGF block: 1%[25.7 µM]; HTT aggregate: 8%[20.6 µM]

Results for C/C(CCN1CCCc2nc(C)c(C)cc21)=N\OC[C@@H](O)[C@@H]1O[C@@H]2OC(C)(C)O[C@@H]2[C@H]1O ?
HTT ATP protect: 5%[10 µM]

How did Cn1c(=O)c2c(nc(NCc3ccco3)n2C/C=C/c2ccccc2)n(C)c1=O do in these assays?
HTT ATP protect: inconclusive; HTT aggregate: 10µM*

How did CCCCCCCn1ccc(O)c(CC(=O)OC)c1=O do in these assays?
HTT ATP protect: -4%[10 µM]; ERK EGF block: 11%; HTT aggregate: 20%

What do the screens show for `COc1ccc(CCNC(=O)c2ccc3c(c2)OCCO3)cc1`?
ERK EGF block: -1%; HTT aggregate: 8%

Results for C[C@@H](CN1c2ccccc2Sc2ccccc21)N(C)C ?
HTT ATP protect: -14%[40.3 µM]; ERK EGF block: -2%[25.7 µM]

How did CC(NC(=O)OCc1ccccc1)C(=O)N1CC(O)CC1C(=O)O (configuration not stated) do in these assays?
HTT ATP protect: 0.1µM*; ERK EGF block: -2%[57.5 µM]
